Where “and” joins values, the source holds several entries; their conditions need not be identical. Equal entries are not always repeated. The panel holds about 83,000 compounds, 20% with a hit somewhere; the sample as a whole holds those more often.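 Interpretation: 100, growth as untreated; towards 0, rising growth inhibition; 0, no net growth; 0 to -100, cell death. Compounds scoring below 10 were considered active.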 A number with no mark means an inactive call. Calls of active or inactive are those of the source.
system: UACC-62 melanoma; test: NCI-60 one-dose screen, 48 h (100 = growth as untreated, 0 = no growth, -100 = all killed); details: 10 µM unless noted

With COc1ccc(C(=O)c2ccc(OC)c(OC)c2OC)cc1 as the molecule, how does the growth read?
The growth was 40.8% and 50.7%.

For O=C1/C(=C/c2ccccc2)CN(C(=O)C(Cl)Cl)C/C1=C\c1ccccc1, which growth is on record?
Its growth is -66.4% (active).

For C=C(C)[C@@H]1CC[C@]2(C(=O)O)CC[C@]3(C)[C@H](CC[C@@H]4[C@@]5(C)CCC(N)C(C)(C)[C@@H]5CC[C@]43C)[C@@H]12 (stereo not given in full), which growth is on record?
The growth was -51.7% (active).

How did the growth turn out when N#C/C(=C\c1ccc(Br)cc1)n1nnc2c(F)cccc21 was run?
Its growth is -37.5% (active).

With COC1=CC(=O)C(OC)=C(O)C1=O as the molecule, how does the growth read?
Its growth is 96.1%.

CC(C)(C)c1cc(NC(=O)Nc2ccc(-c3cn4c(n3)sc3cc(OCCN5CCOCC5)ccc34)cc2)no1 was tested. Which growth did it give?
Its growth is -53.4% (active) and 5.34% (active).

How did the growth turn out when COc1cccc(C2C(C#N)=C(N)Oc3cc(OCCCCCC[P+](c4ccccc4)(c4ccccc4)c4ccccc4)ccc32)c1 (stereo not given) was run?
The growth was -66.8% (active).

For COc1ccc(-c2ccccc2)cc1-c1c(Nc2cc(Cl)cc(Cl)c2O)c(=O)c1=O, which growth is on record?
Its growth is 10.6%.

How did the growth turn out when Cc1ccc(S(=O)(=O)Nc2cc(Sc3ccccc3)c(O)c3ccccc23)cc1 was run?
Its growth is 42.9%.

With COC(=O)c1[nH]nc(OC)c1C1(C(C#N)c2nc3ccccc3s2)CCCc2ccccc21 (stereo not given) as the molecule, how does the growth read?
Its growth is 79.6%.

With COc1ccc(-c2cc(-c3cccc(Cl)c3)c(C#N)c(=O)[nH]2)c(OC)c1 as the molecule, how does the growth read?
The growth was 90.7%.

For Cc1nc(-n2[nH]c(=O)ccc2=O)sc1N=Nc1ccccc1, which growth is on record?
Its growth is 93.3%.

Which growth does the source give for COc1ccc(-c2csc(NC(=O)CN3CCN(CCO)CC3)n2)cc1NS(=O)(=O)c1cccc2c(N(C)C)cccc12 here?
Its growth is 89%.

For COc1ccc(-c2[nH]c3ccccc3c2-c2ccc(OC)cc2)cc1, which growth is on record?
Its growth is 56.7%.

COc1ccc(/C=N\Nc2nc(SCC(C)C)nc(-c3ccc(OC)cc3)c2C#N)cc1 was tested. Which growth did it give?
Its growth is 86.1%.

With CN(C)C(=O)c1cc2cnc(Nc3ccc(-c4csc5c(=S)cc(N6CCOCC6)oc45)cc3)nc2n1C1CCCC1 as the molecule, how does the growth read?
Its growth is -35.8% (active).

For O=C(Nc1ccc2ncsc2c1)c1csc(Nc2ccc3[nH]ncc3c2)n1, which growth is on record?
The growth was 22.7%.

NS(=O)(=O)c1ccc(C(=O)N=Nc2c(O)[nH]c3c(F)cccc23)cc1 was tested. Which growth did it give?
The growth was 99.6%.

How did the growth turn out when C/C=C(\C)C(=O)N[C@H]1CC[C@]2(C)C3CC[C@@]4(C)C(CC[C@@H]4C(C)N(C)C)C3CCC2[C@H]1OC(C)=O (stereo not given in full) was run?
The growth was -51.7% (active).

Which growth does the source give for CC(=O)N1N=C(c2ccc(Nc3nc(Nc4ccc(F)cc4)nc(Nc4ccc(Cl)cc4)n3)cc2)CC1c1ccc(N(C)C)cc1 (stereo not given) here?
The growth was 35.2%.

For ON=C1CCCCCCCC1, which growth is on record?
The growth was 103% and 110%.

For Cc1ccc(NC(=O)c2sc3nc(C)c(C(=O)c4ccccc4)cc3c2N)cc1, which growth is on record?
Its growth is 79.5%.

O=C(/C=C/c1ccc([N+](=O)[O-])cc1)c1ccccc1 was tested. Which growth did it give?
Its growth is 94.9%.

Which growth does the source give for COc1cc(CO)cc2cc3ccccc3nc12 here?
Its growth is 98.7%.

With O=C(Cc1ccc(F)cc1)c1ccccc1 as the molecule, how does the growth read?
The growth was 106%.

For COc1cc(-c2[nH]ncc2Nc2ccc(Cl)cc2)cc(OC)c1OC, which growth is on record?
The growth was 40%.

How did the growth turn out when CC1(Cc2ccccc2)CC2=C(C(=O)O1)C(c1ccccc1)NC(=O)N2 (stereo not given) was run?
The growth was 91.5%.

With C=CCN1C=CC(=O)[C@H](O[Si](C)(C)C(C)(C)C)[C@@H]1/C=C/c1ccccc1 as the molecule, how does the growth read?
Its growth is -78.2% [100 µM] (active).

Cc1ccc(-c2nc3nc(-c4ccc(Cl)cc4)nc(N4CCCNCC4)c3o2)cc1 was tested. Which growth did it give?
The growth was 95.6%.

Which growth does the source give for CC1=C2[C@@H](CC1)[C@]1(C)O[C@@](C3CC3)(C[C@H]1OC(=O)CO)[C@H]2OC(=O)/C=C/c1ccccc1 here?
The growth was 73.1%.

CCN1CCN(C(=O)[C@]23CC[C@@H](C)[C@H](C)[C@@H]2C2=CC[C@@H]4[C@@]5(C)CCC(=O)C(C)(C)[C@@H]5CC[C@@]4(C)[C@]2(C)CC3)CC1 was tested. Which growth did it give?
The growth was -46.1% (active).

How did the growth turn out when CCCO/N=C/c1ccccn1 was run?
The growth was 99.2% and 108%.

With CN(C)CCN1C(=O)c2c(c3c4ccccc4n4c3c3c2c2ccccc2n3C2CC(O)C(O)C4(C)O2)C1=O (stereo not given) as the molecule, how does the growth read?
Its growth is 21.8%.

With CCOC(=O)c1c(-c2ccc(C)cc2)c(C#N)c(=O)n(-c2cccc(C(F)(F)F)c2)c1N as the molecule, how does the growth read?
The growth was 99%.

For CCCCCCCCCCCCCCCC(=O)O[C@@H]1[C@@H](O)[C@@H](O)C([C@H](NC(=O)[C@@H]2C[C@@H](CCC)CN2C)[C@H](C)Cl)O[C@@H]1SC (stereo not given in full), which growth is on record?
The growth was 104%.
